Consider 40 compounds from PubChem BioAssay (EPA / NIEHS).

Values joined by “and” are separate entries in the source; they are usually repeats but may differ in a detail not shown here. Equal values may be shown once. Active and inactive are the calls of the source. Rule for the calls: active = hit-call score of the fitted dose curve at least 0.9, where 1 is the maximum; inactive = score below 0.9.

Read-out in the assay: TIMP metallopeptidase inhibitor 1 (TIMP1), TIMP1 (gene 7076)
Briefly: BSK_hDFCGF_TIMP1: BioMAP Diversity Plus: hDFCGF Assay for TIMP metallopeptidase inhibitor 1 (TIMP1) Biomarker Activity (AID 2283062). To be noted: primary human foreskin fibroblasts; actives raise or lower the signal. The procedure:
BSK_hDFCGF is a cell-based, multiplexed-readout assay that uses foreskin fibroblast, a human skin primary cell, with measurements taken at 24 hours after chemical dosing in a 96-well plate.BSK_hDFCGF_TIMP1 is an assay component measured in the BSK_hDFCGF assay. It measures TIMP-1 antibody related to regulation of gene expression using ELISA technology.Data from the assay component BSK_hDFCGF_TIMP1 was analyzed into 1 assay endpoint. This assay endpoint, BSK_hDFCGF_TIMP1, was analyzed with bidirectional fitting relative to DMSO as the negative control and baseline of activity. Using a type of binding reporter, gain or loss-of-signal activity can be used to understand changes in the signaling as they relate to the gene TIMP1. Furthermore, this assay endpoint can be referred to as a primary readout, because this assay has produced multiple assay endpoints where this one serves a signaling function. To generalize the intended target to other relatable targets, this assay endpoint is annotated to the protease inhibitor intended target family, where the subfamily is metalloproteinase inhibitor.
The levels of cell surface (or secreted, indicated by the prefix "s") biomarker endpoints were measured by ELISA. Overt cytotoxicity to cells in confluent adherent cultures (all systems other than the BT system) was assessed by measuring total protein levels using sulforhodamine B (SRB) staining in parallel cultures at the time of biomarker measurements, indicated as SRB endpoints. For proliferation assays for adherent cell types, individual cell types are cultured at sub-confluence and relative cell numbers quantified by SRB staining at time points optimized for each system (48 h: 3C and CASM3C systems; 72 h: BT and HDF3CGF systems; 96 h: SAg system). SRB was performed by staining cells with 0.1% SRB after fixation with 10% TCA and reading wells at 560 nm.Viability and proliferation of PBMC (T cells) was quantified by Alamar Blue reduction for the SAg and BT systems. For PBMC viability (referred to as PBMC Cytotoxicity within the assay endpoint names), cells were plated (75,000/well in a 96-well plate) and then chemical samples added for 1 h before addition of activators, SEB and TSST-1 (20 ng/mL final concentration each). Cells were incubated for 90 h. Then, Alamar Blue (20 uL/well) (Invitrogen, Cat DAL1100) was added for 6 h, and the plates were read with a fluorescence microplate reader at 546/580 nm (excitation/emission). For PBMC proliferation, cells were plated and activated as above but incubated for only 16 h prior to addition of Alamar Blue. Plates were read after 6 h.
Take `C=C(C)C(=O)OCCC(F)(F)C(F)(F)C(F)(F)C(F)(F)C(F)(F)C(F)(F)C(F)(F)C(F)(F)F`: the outcome was inactive.

For `CCOC(=O)C=Cc1ccccc1`, the outcome was inactive.

For `CCCCOCCOCCO`, the result was inactive.

For the compound `CC/C(=C(\c1ccccc1)c1ccc(OCCN(C)C)cc1)c1ccccc1`, the AC50 – broadly, the midpoint of the concentration-response curve, whichever way the signal moves – was 8.65 µM (active) and 11.5 µM (active).

For the compound `C=CC(=O)OCC(CO)(COC(=O)C=C)COC(=O)C=C`, the AC50 was 0.016 µM (active).

Consider `C=C1CC/C=C(\C)CC[C@@H]2[C@@H]1CC2(C)C`, for which the concentration at half-maximal activity (AC50) is 27.5 µM (active).

On to `C=C(C)C(N)=O`, for which the result was inactive.

`CC(=O)OC(C)(C)C1CC=C(C)CC1` (stereo not given): the outcome was inactive.

Take `C#C[C@]1(O)CC[C@H]2[C@@H]3CCc4cc(O)ccc4[C@H]3CC[C@@]21C`: the outcome was inactive.

On to `CCC(=O)OCC=Cc1ccccc1`, for which the outcome was inactive.

For the compound `CCCO[Si](OCCC)(OCCC)OCCC`, the outcome was inactive.

Turning to `c1ccc2c(c1)-c1ccc3ccc4cccc5cc-2c1c3c45`, the result was inactive.

On to `C=C(F)C(=O)OC(C(F)(F)F)C(F)(F)F`, for which the result was inactive.

As for `OCC(F)(OC(F)(F)C(F)(OC(F)(F)C(F)(F)C(F)(F)F)C(F)(F)F)C(F)(F)F` (stereo not given), the AC50 is 3.33 µM (active).

With `CCCCN(CCO)CCO`, the result was inactive.

Regarding `COC(=O)c1ccc(C(=O)OC)cc1`, the outcome was inactive.

In the case of `O=S1(=O)CC(Cl)(Cl)C(Cl)(Cl)C1`, the AC50 is 0.839 µM (active).

For `CC(=O)CCC=C(C)CCC=C(C)C`, the result was inactive.

With `CC=CC(=O)C1=C(C)C=CCC1(C)C`, the result was inactive.

Turning to `O=S(=O)(O)C(F)(F)C(F)(F)OC(F)(F)C(F)(F)F`, the outcome was inactive.

With `O=C1OC2(c3ccc(O)cc3Oc3cc(O)ccc32)c2ccccc21`, the outcome was inactive.

Turning to `CCn1cc(C(=O)O)c(=O)c2ccc(C)nc21`, the result was inactive.

On to `CCCCCCCCCCCCS`, for which the AC50 was 8.95 µM (active).

Take `c1ccc(Sc2ccccc2)cc1`: the AC50 was 25.5 µM (active).

`C[C@]12CC[C@@H]3c4ccc(O)cc4CC[C@H]3[C@@H]1CC[C@@H]2O`: the result was inactive.

In the case of `O=C(O)C(F)(F)C(F)(F)C(F)(F)C(F)(F)C(F)(F)C(F)(F)C(F)(F)C(F)F`, the result was inactive.

Take `CC1(C)[C@H](C=C(Cl)Cl)[C@H]1C(=O)OCc1cccc(Oc2ccccc2)c1`: the outcome was inactive.

With `CC(C)(CO)CO`, the outcome was inactive.

On to `CCCCCCCC1CCCC1=O` (stereo not given), for which the outcome was inactive.

Turning to `Nc1ccc(N)c([N+](=O)[O-])c1`, the outcome was inactive.

Turning to `CCOC(=O)CCCCCCCCC(=O)OCC`, the outcome was inactive.

As for `CC(=O)c1ccc(C)cc1`, the outcome was inactive.

For `NC(=O)c1c(Cl)cccc1Cl`, the result was inactive.

As for `c1ccc(OCCOc2ccccc2)cc1`, the outcome was inactive.

Take `CC(C)(C)c1cccc(O)c1`: the outcome was inactive.

As to `OCCN1CCOCC1`, the result was inactive.

In the case of `O=C(c1ccc(OCCN2CCCCC2)cc1)c1c(-c2ccc(O)cc2)sc2cc(O)ccc12`, the AC50 is 35.8 µM (active).

Turning to `COc1ccccc1NC(=O)CC(C)=O`, the outcome was inactive.

For `CC(C)CCCC(C)(C)O`, the result was inactive.

Take `CCCCCCCCCC(=O)OCC`: the result was inactive.
